BaF3 tox: counter-screen for JAK2V617F inhibitors: parental Ba/F3 viability inhibitors. CellTiter-Glo ATP luminescence. inhibition, % at 5.6 µM. 220,000 tested, 1.1% active. AID 1486;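 active = inhibition above a per-campaign cutoff, the mean inhibition of all tested compounds plus 3 SD, cut at about 27% in these data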;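 note: 0% = DMSO wells and 100% = JAK Inhibitor I control wells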
APP 5UTR inh: APP translation inhibition. SH-SY5Y APP 5'UTR-luciferase reporter, luminescence. inhibition, % at 2 µM. AID 1285. 190,000 tested, 0.82% active;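 active = inhibition above a set limit, derived from the sample mean plus 3 SD, cut at about 45% in these data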
aSyn UTR inh: 5' untranslated region of α-synuclein, MLPCN primary screen; alpha-synuclein 5'UTR reporter, inhibitor activity; 300,000 tested, 0.82% active; inhibition, % (tested at 7.5 µM); AID 1813; in the data active = inhibition above about 60%;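 note: H4 neuroglioblastoma cells stably carrying SNCA 5'UTR luciferase fusion; 0% = DMSO wells and 100% = positive control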
Ba/F3 V617F tox: reduce viability of Ba/F3 cells dependent on JAK2V617F; Ba/F3 EpoR-JAK2V617F viability, ATP luminescence; inhibition, % at 5.6 µM; AID 1446; 220,000 tested, 1.1% active;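 active = inhibition above the campaign mean plus 3 SD over all tested compounds, cut at about 24% in these data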;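 note: cytokine-independent growth of Ba/F3 cells driven by EpoR plus mutant JAK2; 0% = DMSO-treated cells and 100% = JAK inhibitor I control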
KLF5 inh: suppresses KLF5 promoter-driven expression; DLD-1 KLF5 promoter-luciferase reporter, luminescence; inhibition, % at 5 µM; 290,000 tested, 0.23% active; AID 1700;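 active = inhibition above a per-plate limit of that plate's mean compound inhibition plus 3 SD, cut at about 60% in these data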;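 note: 0% = DMSO wells and 100% = LY294002 at 200 µM; higher means less KLF5 promoter-driven luciferase light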
IEC-6 cytotox: kills IEC-6 intestinal cells in KLF5 counter-screen; 290,000 tested, 0.78% active; IEC-6 cytotoxicity, luminescence viability; inhibition, % at 5 µM; in the data active = inhibition above about 22%;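 note: 0% = plate median of test compound wells and 100% = cytotoxic reference compound wells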
The depositor's hits bear a star; x = not tested or not shown. The list is not random: actives were taken first. Their share in the collection is about 2.2%.

SMILES	BaF3 tox	APP 5UTR inh	aSyn UTR inh	Ba/F3 V617F tox	KLF5 inh	IEC-6 cytotox
CCOc1ccc(NS(=O)(=O)c2ccc(C(=O)N3CCN(c4ncccn4)CC3)cc2)cc1	31.3*	5.8	14.7	20.8	-16.4	0.1
CCOC(=O)c1c(NC(=O)CSc2nc3ccc(C)cc3[nH]2)sc2c1CC(C)(C)NC2(C)C	x	x	-2.5	x	x	x
Cc1ccc(OCC(=O)NNC(=O)C2CC(=O)N(c3ccc4c(c3)OCCO4)C2)cc1 (centres undefined)	x	x	-15.6	x	x	x
c1ccc(-c2nnc(NC3=NCCC3)o2)cc1	7.0	-122.0	-7.1	6.4	-91.7	-1.2
O=C(CSc1nc(C(F)(F)F)cc(=O)[nH]1)Nc1cccc2ccccc12	x	x	14.4	x	x	x
COc1cc(SC)ccc1C(=O)Nc1ccc(Br)cn1	0.6	x	100.8*	-5.0	-97.2	-3.4
O=[N+]([O-])c1cccc(S(=O)(=O)N2CCCCC2c2cccnc2)c1 (centres undefined)	x	x	16.5	x	-9.3	-0.5
CCCSc1ccc([C@@H]2[C@H]3C(=O)N(CC)C(=O)[C@H]3[C@]3(C(=O)OC)CCCCN23)cc1	x	x	3.4	x	x	x
CN(C)CC(C(=O)c1ccccc1)c1ccccc1 (centres undefined)	-0.6	93.9*	-170.8	-1.1	-5.8	4.4
Cc1ccc(C2(c3ccc(C)cc3)CC2C(=O)Nc2ccc([N+](=O)[O-])cc2O)cc1 (centres undefined)	5.5	5.0	67.2*	3.5	3.5	-4.2
CCOc1ccc(N(CC(=O)N2CCN(Cc3ccccc3)CC2)S(C)(=O)=O)cc1	x	x	12.6	x	-48.3	-3.6
O=C(N/N=C/c1cc(Cl)ccc1O)c1ccc(Br)cc1	6.7	56.4*	x	2.2	19.2	11.4
Cc1[nH]c2ccccc2c1C1(O)C(=O)N(Cc2ccc3c(c2)OCO3)c2ccccc21 (centres undefined)	84.6*	-14.8	-15.6	78.5*	-25.0	19.5
CSc1ccccc1OCc1cc(C(=O)N2CCc3c(Cl)cccc3C2)no1	x	x	-8.3	x	-34.9	6.5
Cc1cccc(Nc2nc(N)nc(-c3oc4ccccc4c3C)n2)c1	3.8	x	-23.1	-4.6	-63.3	11.5
O=C(c1ccccc1)c1ccc(Cn2cc(CCCO)nn2)cc1	x	x	14.4	x	-13.1	7.0
COCCOC(=O)c1[nH]c2c(c1C)C(=O)CC(c1ccc(N(C)C)cc1)C2 (centres undefined)	1.9	-26.8	-45.0	-3.7	-60.6	-0.5
Nc1nc2ccccc2n1/N=C/c1ccc([N+](=O)[O-])s1	4.0	24.5	83.4*	2.2	4.9	-6.2
COc1ccc(C(=O)/C(C#N)=N/Nc2ccccc2[N+](=O)[O-])cc1	2.3	70.4*	-26.1	-0.6	-5.8	3.8
CC(C)Cc1nnc(NC(=O)CCC(=O)NC2CCCCCC2)s1	x	x	17.6	x	3.9	5.8
Cc1ccc(Nc2nc(-c3sc(N)nc3C)cs2)cc1	x	x	-133.5	x	-77.2	-1.0
CCOc1ccc(N2C(=O)C(CC(=O)Nc3ccccc3)N(Cc3ccccn3)C2=S)cc1 (centres undefined)	27.4*	-0.4	4.3	7.4	33.0	6.4
CCOC(=O)c1[nH]c2ccc(OC)cc2c1NC(=O)c1nonc1C	-0.1	46.3*	5.6	2.9	-21.3	0.5
CCCCn1c(NC(C)=O)c(C#N)c2nc3ccccc3nc21	4.7	51.7*	4.1	0.4	8.7	2.5
Cc1ccc(C)c(S(=O)(=O)N2C(=S)NC(=O)C2CC(C)C)c1 (centres undefined)	3.3	76.9*	5.0	-1.8	-26.4	0.8
SMILES	BaF3 tox	APP 5UTR inh	aSyn UTR inh	Ba/F3 V617F tox	KLF5 inh	IEC-6 cytotox
Cc1cc(C(=O)CSc2nc3ccccc3c(=O)n2C)c(C)n1CC1CCCO1 (centres undefined)	69.3*	16.6	-1.1	59.3*	19.1	9.3
Cc1nc(Nc2nc3ccccc3o2)nc2c1CCC2	5.3	-124.9	71.1*	-0.1	48.3	4.8
O=C(CCN1CCOCC1)Nc1ccc(Cl)cc1	x	x	-13.8	x	-28.3	0.7
O=C(Nc1ccc2c(c1)OCCO2)NC1(C(F)(F)F)Oc2ccccc2O1	7.0	0.6	62.5*	8.8	-31.5	-3.6
c1ccc2c(c1)ccc1nnnn12	x	x	-35.5	x	x	x
OC(COCc1ccc2c(c1)OCO2)CN1CCN(Cc2ccccc2)CC1 (centres undefined)	-0.8	50.8*	15.6	-2.4	-26.1	-4.4
O=C(/C=C/c1ccco1)NCc1ccc(F)cc1	6.1	-6.9	2.6	2.3	-43.3	-5.2
CN(C)CCOC(=O)C1(c2ccccc2)CCCC1	0.3	-18.4	5.7	-4.5	-44.1	4.4
COC(=O)c1sccc1NC(=O)c1c(-c2ccccc2)noc1C	4.8	-9.4	5.1	-3.1	9.3	20.3
CCN(CC)S(=O)(=O)c1ccc(N2CCOCC2)c(NC(=O)c2cccc3ccccc23)c1	1.6	-4.8	0.9	-1.4	-6.1	0.2
CCCCN1C2=NCCCN2c2cc(C)c(C)cc21	58.8*	-2.0	12.2	50.8*	-16.3	5.9
CNC(=O)N(C1=NCCCCC1)c1ccc(Br)cc1	3.8	45.0*	21.4	-2.5	-5.9	-9.5
O=C(CCCN1C(=O)/C(=C\c2ccccc2)SC1=S)Nc1ccc(C(=O)O)cc1	x	x	22.1	x	14.2	9.3
Cc1nc(-c2cc(-c3nc(-c4ccc(C(F)(F)F)cc4)no3)no2)cs1	61.1*	x	-6.3	-0.9	-4.4	1.3
Cc1cnc(NC(=O)Nc2ccc(Cl)cc2)s1	72.2*	28.3	-186.8	91.8*	-126.7	28.6*
O=C(Nc1ccc2c(c1)OCCO2)c1cc(F)c(F)cc1Cl	x	x	-194.8	x	-104.4	-1.6
Cc1ccc(-c2nc(NC(=O)c3nn(C)cc3[N+](=O)[O-])sc2C)cc1	80.9*	95.4*	99.4*	77.2*	20.4	15.8
CCOc1ccc2nc(NC3=NCN(CC4CCCO4)CN3)nc(C)c2c1 (centres undefined)	10.9	5.5	x	3.3	-4.3	-1.1
NNc1ccc2c(C(F)(F)F)cc(C(F)(F)F)nc2n1	-0.2	-6.6	-10.5	1.5	2.0	4.3
O=C(OCC(F)(F)F)c1cccc(COc2ccc3ccccc3c2)c1	2.2	44.0	106.6*	2.0	-3.6	-1.4
O=C(N1CCOCC1)N1CCN(C(=O)N(c2ccccc2)c2ccccc2)CC1	1.0	57.0*	23.9	-2.1	-13.7	-2.4
Cc1ccccc1C(=O)Nc1ccc(S(=O)(=O)N2CCOCC2)cc1	x	x	-12.0	x	-29.4	-2.2
O=C(NC(Cc1ccccc1)c1ccc2c(c1)OCCCO2)c1ccccc1 (centres undefined)	1.1	-16.1	-15.8	-3.7	-6.0	0.8
CCCS(=O)(=O)N1CCCC(c2nc(-c3ccc(OC)cc3)no2)C1 (centres undefined)	4.0	-8.6	-6.2	-2.5	-5.5	-2.8
O=c1cc(-c2c(F)c(F)c(F)c(F)c2F)oc2c(F)c(F)c(F)c(F)c12	1.0	96.8*	-11.9	-1.5	-33.1	-0.2
Cc1ccc2c(c1)N(C(=O)CCC(=O)NCCCN1CC(C)CC(C)C1)CCO2 (centres undefined)	x	x	-9.0	x	-19.8	-3.8
CCn1ccnc1C(O)(c1ccccc1)c1ccccc1	x	x	3.1	x	-30.8	0.9
